Measured values: PubChem BioAssay (NCATS)
Results filed as inconclusive are left out. Unmarked numbers belong to inactive results. The source made the active and inactive calls. Calls come from the whole dose curve; as a rule, active = well fitted inhibition curve with a large enough effect; inconclusive = small, poorly fitted or top-dose-only effect; inactive = flat fitted curve, though single readings scatter.

assay: BET inhibitor-based combinations targeting novel dependencies in MECOM-rearranged (r) AML: AML-194 cell line (AID 2202237; note: nearly all actives have a fitted effect of over 40% in size;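 for viability (% of control): plate controls were vehicle wells for no effect and wells without cells for full effect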); settings: AML-194 (MECOM-r AML) viability, CellTiter-Glo, 48 h; series mostly up to 46 µM; viability (% of control): at the top concentration
Text: Ecotropic viral insertion site 1 (EVI1) is located on chromosome 3q26.2 as part of the MECOM (MDS and EVI1 complex) locus. Under normal hematopoiesis, EVI1 is a regulator of hematopoietic stem cell maintenance and self-renewal and EVI1 levels decrease as the cells differentiate. In approximately 5-10% of de novo acute myeloid leukemia (AML) EVI1 is aberrantly expressed, including Chromosomal inv(3)(q21;q26.2) or t(3;3)(q21;q26.2) alterations (MECOM-r) that account for about 50% of AML with EVI1 overexpression 31. AMLs with high levels of EVI1 have a poor prognosis and an overall survival time averaging between 10-14 months. EVI1 overexpression confers resistance in leukemia cells, highlighting the need to develop new targeted therapies for EVI1 overexpressing AMLs.
Here, we performed an unbiased chemical drug screening by evaluating the single agent activity of a collection of 2,480 oncology-focused, approved and investigational drugs (NCATS Mechanism Interrogation Plates, MIPE v5.0) against a panel of seven AML cell lines. These included four MECOM-r cell-lines (AML-191, AML-194, UCSD-AML1 and HNT-34) and three non-MECOM-r AMLs (MV4-11, OCI-AML3 and SET-2). Exploiting the mechanistic redundancy built in the library, we identified target-level sensitivities in MECOM-r AML cells and relative activity as compared to other AML subtypes.
A collection of 2480 mechanistically annotated dugs (MIPE v5.0) was used to screen four 3q26.2 rearranged AML cell lines and three non-3q26.2 rearranged AML cell lines. This library purposely exploits redundancy by including multiple inhibitors of key onco-targets, while simultaneously encompassing mechanistic diversity, targeting more than 800 distinct mechanisms of action. Briefly, cells were seeded in 5 uL of growth media using a Multidrop Combi dispenser into 1536 well white polystyrene tissue culture treated plates (Corning) at a density of 500cells/well. For each cell-line, for each of the 2480 drugs in MIPE v5.0 library, an 11-point dose curve was generated via a 1536 pin-tool. Plates were incubated for 48 hr at standard incubator conditions, covered by a stainless steel gasketed lid to prevent evaporation. Cell viability was determined by luminescence based, Cell Titer Glo assay (Promega). In detail, 3 uL of Cell Titer Glo were added to each well and plates were incubated at room temperature for 15 min with a stainless-steel lid in place. Luminescence readings were taken using a Viewlux (PerkinElmer) with a 2 s exposure time per plate. Compound dose-response curves were normalized to DMSO and empty well controls on each plate. Quantitative drug activity data from dose-response curves was determined utilizing area Under the Curve (AUC) and Z-transformed AUC (Z-AUC, a mean-centering transformation applied to each individual cell-line screened).
Potency is the fitted concentration of half-maximal effect.

Structure (SMILES)	viability (% of control) [%]	Potency
Cc1ccc(-c2cc(C(F)(F)F)nn2-c2ccc(S(N)(=O)=O)cc2)cc1	81.1	–
CNC(=O)c1cc(Oc2ccc(NC(=O)Nc3ccc(Cl)c(C(F)(F)F)c3)cc2)ccn1	–	16.6 µM (active)
Cc1csc(NC(=O)c2sc3nc4c(c(C(F)(F)F)c3c2N)CCC4)n1	95.7	–
N#Cc1c(C2CCNCC2)cc(-c2c(O)cccc2OCC2CC2)nc1N	–	16.6 µM (active)
CN(CCOc1ccc(NS(C)(=O)=O)cc1)CCc1ccc(NS(C)(=O)=O)cc1	101	–
O=C(CCl)Nc1cccc(NC2=NS(=O)(=O)c3ccccc32)c1	–	13.2 µM (active)
Nc1nc(OCc2ccccc2)c2[nH]cnc2n1	80.3	–
OCc1ccc(-c2ccc(-c3ccc(CO)s3)o2)s1	–	26.3 µM (active)
Cc1c(-c2ccnn2C)cc(C(=O)NCc2ccc(S(C)(=O)=O)cn2)c(=O)n1-c1cccc(C(F)(F)F)c1	85.5	–
CC(C)C[C@H](CC(=O)O)C(=O)N[C@@H](Cc1c[nH]c2ccccc12)C(=O)N[C@@H](C)c1ccccc1	–	18.6 µM (active)
Nc1ncnc2c1C(=O)N(c1ccc(C3CCC(CC(=O)O)CC3)cc1)CCO2 (stereo not given)	99.3	–
O=C(O)c1cc(=O)c2c(OCC(O)COc3cccc4oc(C(=O)O)cc(=O)c34)cccc2o1	117	–
COc1c(N2C[C@@H]3CCCN[C@H]3C2)c(F)cc2c(=O)c(C(=O)O)cn(C3CC3)c12	96.5	–
CCCNS(=O)(=O)Nc1ncnc(OCCOc2ncc(Br)cn2)c1-c1ccc(Br)cc1	94.2	–
CS(=O)(=O)N(Cc1ccco1)CC(O)Cn1c2ccccc2c2ccccc21 (stereo not given)	99.5	–
COc1cc2ncnc(Nc3ccc(F)c(Cl)c3)c2cc1NC(=O)/C=C/CN1CCCCC1	–	8.33 µM (active)
CN1C(C(=O)Nc2ccccn2)=C(O)c2sc(Cl)cc2S1(=O)=O	98.9	–
Nc1nc(N)c2nc(-c3cccc(O)c3)c(-c3cccc(O)c3)nc2n1	97.9	–
Cc1cccc(CN2CCN(C(c3ccccc3)c3ccc(Cl)cc3)CC2)c1 (stereo not given)	101	–
COC(=O)[C@@H]1[C@H]2C[C@H]3c4[nH]c5ccccc5c4CCN3C[C@@H]2CC[C@@H]1O	99.7	–

Structure (SMILES)	viability (% of control) [%]	Potency
CCCCCN(CCC12CC3CC(CC(C3)C1)C2)C(=O)NCCCc1ccncc1	–	18.6 µM (active)
O=C(O)c1cc(O)c2c(c1)C(=O)c1cccc(O)c1C2=O	119	–
Cc1ccc(NC(=O)c2cccc(N(C)C)c2)cc1NC(=O)c1ccc(O)cc1	96.9	–
CCN1CCN(C(=O)N[C@@H](C(=O)N[C@@H]2C(=O)N3C(C(=O)O)=C(CSc4nnnn4C)CS[C@H]23)c2ccc(O)cc2)C(=O)C1=O	105	–
C[C@H]1CN(C[C@H](Cc2ccccc2)C(=O)NCC(=O)O)CC[C@@]1(C)c1cccc(O)c1	121	–
CCc1ccc(CCOc2ccc(CC3SC(=O)NC3=O)cc2)nc1 (stereo not given)	–	5.25 µM (active)
O=c1c(O)c(-c2ccc(O)cc2O)oc2cc(O)cc(O)c12	114	–
Cc1ccc(-n2nc(C(C)(C)C)cc2NC(=O)Nc2ccc(OCCN3CCOCC3)c3ccccc23)cc1	95.7	–
CC(=O)Nc1ccc(C(=O)Nc2ccccc2N)cc1	–	18.6 µM (active)
O=c1ccn([C@@H]2O[C@H](CO)[C@H](O)[C@@H]2F)c(=O)[nH]1	101	–
Cc1cc(Nc2cc(NC(=O)c3c(Cl)cccc3Cl)ccn2)nc(N)n1	–	0.332 µM (active)
CC(C)C(C)C=CC(C)C1CCC2C3=CC=C4CC(O)CCC4(C)C3CCC21C (stereo not given)	106	–
Cc1c(CCOc2ccc(C(=O)O)cc2)c2cc(Cl)ccc2n1C(c1ccccc1)c1ccccc1	107	–
CCCN1CCN(c2ccc(C(=O)NC3(C(=O)NCC#N)CCCCC3)cc2)CC1	100	–
C=C1C[C@@]2(O)O[C@@]3(C[C@H]2C(C)C)[C@@H](C)CC[C@@H]13	106	–
COc1cc(Nc2nc3ccccc3nc2NS(=O)(=O)c2ccc(NC(=O)c3ccc(C)c(OC)c3)cc2)cc(OC)c1	100	–
Cc1ccccc1C(C(=O)NC1CCCCC1)N(C(=O)CNc1ccc(C#N)cc1)c1cccc(F)c1 (stereo not given)	104	–
CC(C)=CC[C@@H](O)C1=CC(=O)c2c(O)ccc(O)c2C1=O	–	10.5 µM (active)
Nc1ncnc2c1ncn2[C@@H]1O[C@H](CO)[C@@H](O)[C@H]1O	134	–
O=c1[nH]nc(Sc2ncc([N+](=O)[O-])s2)n1-c1ccc2c(c1)OCCO2	–	7.42 µM (active)
